BAZ2B block: blocks human BAZ2B; Q9UIF8; AlphaScreen BAZ2B-H3K14Ac peptide displacement; Potency, µM (doses to about 114 µM), without a hit: at the top dose activity change, negative = inhibition, usual class: inhibitors; actives 4.4% (n = 360,000); AID 504333; note: % is set by controls: 0 for no effect and ±100 for the full control effect; nearly all actives have a fitted effect of over 60% in size
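BAZ2B 50 nM plus b-H3(5-23)K14Ac 50 nM, PBS pH 7.4/0.01% Tween-20, 30 min RT; compound added (max 110 uM), 30 min RT; streptavidin donor/Ni-chelate acceptor beads 10 ug/mL final, 20 min dark; AlphaScreen read.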
ALOX12 inh: inhibitors of human 12S-lipoxygenase ALOX12 | Potency, µM (titrated, usually from 108 µM), for the others: top-dose activity change, negative = inhibition, usual class: inhibitors | AID 1671190 | purified 12hLO, xylenol orange hydroperoxide absorbance | P18054 | actives 1.1% (n = 580,000); note: % is set by controls: 0 for no effect and ±100 for the full control effect
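Purified human 12hLO (150 nM final) in 25 mM Hepes, 0.01% Triton X-100, pH 7.0 was preincubated 15 min at room temperature with compound. Then 40 uM arachidonic acid was added, 30 min. Hydroperoxide was read by Fe-XO absorbance ratio 573/405 nm.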
PLK1 PBD inh: blocks phosphopeptide binding to human PLK1 polo-box domain; Plk1 PBD binding of FITC phosphopeptide, fluorescence polarization; P53350; Potency, µM, inactives show max response, negative = inhibition, usual class: inhibitors; actives 2.8% (n = 360,000); note: series mostly up to about 57 µM; % is set by controls: 0 for no effect and ±100 for the full control effect; nearly all actives have a fitted effect of over 65% in size
JMJD2A Tudor: blocks the human JMJD2A Tudor domain; Potency, µM (top dose mostly 114 µM), for the others: top-dose activity change, negative = inhibition, actives largely listed as inhibitors; actives 4.4% (n = 390,000); O75164; AlphaScreen JMJD2A-Tudor / H3K4me3 peptide binding; note: % is set by controls: 0 for no effect and ±100 for the full control effect; nearly all actives have a fitted effect of over 50% in size
G9a inh: inhibitors of human histone lysine methyltransferase G9a. Q96KQ7. G9a H3K9 monomethylation, AlphaScreen, 2 h. Potency, µM (highest dose often 102 µM), for the others: at the top dose activity, negative = inhibition, usual class: inhibitors. actives 8.8% (n = 350,000). AID 504332; note: % is set by controls: 0 for no effect and ±100 for the full control effect; nearly all actives have a fitted effect of over 75% in size
Target sequence (Q96KQ7 913-1193 limits assumed): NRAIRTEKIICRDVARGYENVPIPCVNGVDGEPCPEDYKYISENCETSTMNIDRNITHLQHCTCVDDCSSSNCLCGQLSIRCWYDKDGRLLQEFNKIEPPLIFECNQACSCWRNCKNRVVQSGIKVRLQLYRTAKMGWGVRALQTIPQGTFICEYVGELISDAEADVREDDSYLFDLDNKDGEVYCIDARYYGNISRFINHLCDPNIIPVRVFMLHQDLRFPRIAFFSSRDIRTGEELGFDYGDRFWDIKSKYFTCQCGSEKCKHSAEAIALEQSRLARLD
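Using a bead-based AlphaScreen, monomethylated H3K9 product from 2 h room-temperature reactions (G9a 20 nM, peptide 500 nM, SAM 20 uM) was detected with 0.5 ug/mL rabbit anti-H3K9me1 antibody.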
HP1b chromo inh: inhibitors of HP1-beta chromodomain binding to methylated histone tails; P83916; AlphaScreen HP1-beta / biotin-H3K9me3 peptide binding; Potency, µM (doses to about 114 µM), for the others: at the highest dose activity change, negative = inhibition, hits mostly inhibitors; actives 0.56% (n = 390,000); AID 540317; note: nearly all actives have a fitted effect of over 70% in size
Target sequence (P83916 whole entry, looked up): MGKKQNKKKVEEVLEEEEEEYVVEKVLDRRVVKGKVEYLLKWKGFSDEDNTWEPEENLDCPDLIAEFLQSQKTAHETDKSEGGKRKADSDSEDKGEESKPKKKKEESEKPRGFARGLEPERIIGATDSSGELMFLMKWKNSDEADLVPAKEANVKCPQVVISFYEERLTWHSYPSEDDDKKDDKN
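Compound inhibition of the preformed complex between 50 nM HP1-beta and 50 nM biotinylated H3K9me3 peptide was read by AlphaScreen. Buffer was PBS pH 7.4 with 0.01% Tween-20. Incubations ran 30 min at room temperature, with 10 ug/mL donor/acceptor beads.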
An asterisk follows results filed as active; i = inactive; ? = inconclusive; / = no result given; ! = not confirmed by another sample; [ ] = another dose, or the depositor's remark. A selection: hits, their analogues and other compounds. The true share with any hit is near 9%. Calls come from the whole dose curve; as a rule, active = well fitted curve in the direction sought with a large enough effect; inconclusive = small, poorly fitted or top-dose-only effect, or another doubt; inactive = no such curve, though single readings can be large; an effect the other way counts as inactive or inconclusive. Potency is the fitted concentration of half-maximal effect.

SMILES	BAZ2B block	ALOX12 inh	PLK1 PBD inh	JMJD2A Tudor	G9a inh	HP1b chromo inh
O=C(c1ccc(-c2ccc([N+](=O)[O-])cc2Cl)o1)N1CCOCC1	-35%	-13%	-2%	-6%	45µM*	22%
COC(=O)CC1Oc2ccccc2N(Cc2ccc(C)cc2)C1=O (stereo not drawn)	4%	23%	27µM*	-25%[11.4 µM]	-8%[59 µM]	18%
CC1(C)CNc2cc(N)ccc2S1	45µM*	?	-14%	45µM*	3.5µM*	?
Clc1ccc(SCc2cn3ccsc3n2)cc1	-13%	0%	-27%	-12%	-9%	64%
C/C(=N/NC(=O)c1ccc(Br)s1)c1cccnc1	-24%	446%	-6%	-16%	5%	49%
Cc1ccc(C(=O)NCC(c2cccnc2)N2CCc3ccccc32)cc1C (stereo not drawn)	?	-3%	/	?	?	-16%
CC(=O)Oc1ccc(/C=C2/SC(=S)N(Cc3ccccc3)C2=O)cc1	3.5µM*	-5%	-4%	?	?	?
NC(=O)COc1ccc(C(=O)N[C@@H]2CN(C(=O)NC3CCCCC3)CCC[C@H]2O)cc1	/	69%[176 µM]	/	/	/	/
Nc1ccc(S(=O)(=O)N2CCOCC2)cc1	/	/	/	-5%	/	31%
Cc1ccc(CNCc2c(C(=O)O)n(Cc3ccc(C)cc3)c3cc(C)ccc23)cc1	-36%	?	/	?	?	1%
CCOc1ccc2[nH]c(=O)c(C(c3nnnn3Cc3ccco3)N3CCC(C)CC3)cc2c1 (stereo not drawn)	-35%	0%	?	-24%	?	40%
Nc1c2c(nc3ccccc13)N(C1CCCCC1)CC2	?	?	?	7.1µM*	?	-18%
COc1ccc(-c2c(C)oc3cc(OCC(=O)OCc4ccccc4)ccc3c2=O)cc1OC	/	-11%	/	/	/	/
COC(=O)c1ccc(CN2CCC(n3nccc3NC(=O)C3CC3)CC2)cc1	-3%	0%	-5%	-17%	24%	11%
O=C1c2ccccc2CN1C1CCN(Cc2cccc3ccccc23)CC1	/	50µM*	/	/	/	/
CCc1sc(NC(C)=O)nc1-c1ccccc1	?	-12%	-12%	-10%	-17%	21%
CCOC(=O)C1C(=O)N(C(=O)c2cncc(Br)c2)CC1c1ccccc1 (stereo not drawn)	-1%	-22%	3µM*	?	?	?
NOCC(=O)O	?	3%	4%	22µM*	6µM*!	16%
CCCOc1cccc(CN2CCCCC2c2cccnc2)c1 (stereo not drawn)	?	-22%	-1%	?	45µM*	36%
CC(=O)N1CCN(c2ccc(NCc3cccc(C)c3)cc2)CC1	?	?	/	?	?	-12%
CCOC(=O)N1CCN(c2cc(=O)n(C3CCCCC3)c(=O)[nH]2)CC1	-18%	18%	-3%	12%	-1%	18%
CN1CCCC2(Cc3ccccc3CN(C(=O)Cc3ccccc3)C2)C1 (stereo not drawn)	/	1%[6.33 µM]	/	/	/	/
CSc1nnc(N2C(=O)C(O)=C(C(=O)c3ccc(C)o3)C2c2ccc(C)cc2)s1 (stereo not drawn)	?	?	-10%	-14%	-3%[0.501 µM]	2%
O=C(OCc1nc2scc(-c3ccccc3)c2c(=O)[nH]1)c1cccc([N+](=O)[O-])c1	-2%	-4%	30µM*	?	40µM*	?
COc1cc(NC(=O)CN(C)CCOc2ccccc2)c(C)cc1[N+](=O)[O-]	-24%	49%	-7%	?	-15%	28%
SMILES	BAZ2B block	ALOX12 inh	PLK1 PBD inh	JMJD2A Tudor	G9a inh	HP1b chromo inh
CCNC(=S)N1CCc2cc(OC)c(OC)cc2C1COc1ccc(OC)cc1 (stereo not drawn)	?	-7%	3%	?	50µM*	4%
c1c(CC2CCCC2)nnn1C[C@H]1CC[C@@H]([C@@H]2CC[C@H](Cn3cc(CC4CCCC4)nn3)O2)O1	-26%	-1%	-11%	-8%	40µM*	31%
Cc1ccc(C)n1-c1ccc(C(=O)O)cc1	13µM*	/	/	/	8.9µM*	/
O=C(Nc1cc(C(=O)Nc2ccc(S(=O)(=O)O)cc2S(=O)(=O)O)cc(C(=O)Nc2ccc(S(=O)(=O)O)cc2S(=O)(=O)O)c1)Nc1cc(C(=O)Nc2ccc(S(=O)(=O)O)cc2S(=O)(=O)O)cc(C(=O)Nc2ccc(S(=O)(=O)O)cc2S(=O)(=O)O)c1	/	27%	/	/	0.071µM*	/
CCc1c(C)nc2ccc(Br)cc2c1SCCC#N	12%	-1%	?	?	1%[59 µM]	65%
CN(C)C(=O)c1ccc(-c2cc(-n3ccnc3)ncn2)cc1	/	25µM*	/	/	-17%[0.501 µM]	/
O=C(NCc1ccc2c(c1)OCO2)C1CCCN(S(=O)(=O)c2cccc3nonc23)C1 (stereo not drawn)	-3%	-6%	27µM*!	-26%[11.4 µM]	-23%[59 µM]	-5%
O=C(O)Cc1sc(Nc2ccccc2)nc1-c1ccc(Cl)cc1	-28%	?	21µM*	45µM*	18µM*	?
CC(C)(C)OC(=O)NCCc1nnc(SCc2c(Cl)cccc2Cl)o1	13%	-22%	-12%	7%	?	21%
S=c1[nH]nc(-c2ccco2)n1/N=C/C=C/c1ccccc1	-32%	?	-16%	20µM*	0.71µM*	-17%
Cc1ccc(/C=N/NC(=O)c2cccc(S(=O)(=O)Nc3ccccc3Cl)c2)s1	4%	-17%	-4%	?	50µM*	-2%
Cc1ccc(-c2nc(N)sc2-c2ccccc2)cc1C	?	?	-3%	?	?	?
C[C@H](N)c1nnc(SCC(=O)c2ccc(Cl)cc2)o1	?	6%	-6%	-5%	?	10%
COc1ccc(NS(=O)(=O)c2ccc(N3CCOCC3)c(NC(=O)c3ccc(F)cc3)c2)cc1	-12%	-17%	-1%	-9%	20%[59 µM]	26%
COCc1c(C(=O)N(C)Cc2ccccc2N2CCCC2)oc2ccccc12	?	-19%	-7%	45µM*	50µM*	-31%
Cc1ccnc(NC(c2ccccn2)c2c(C)[nH]c3ccccc23)c1 (stereo not drawn)	-39%	-28%	12µM*	56µM*	?	?
COc1ccc(C2CC(c3ccc(Br)cc3)=NN2C(=S)Nc2ccccc2)cc1 (stereo not drawn)	?	-18%	-9%	-29%	2µM*	-22%
O=c1cc(CN2CCN(c3ccccc3)CC2)nc2scc(-c3ccccc3)n12	?	-1%	-8%	-33%	-44%	4%
CCN(CC)c1ccc(NC(=O)CN2C(=O)CSc3ncccc32)c(C)c1	60%	-20%	?	-32%	79µM*	10%
COc1ccc(-c2csc(=Nc3ccccc3)n2CCO)cc1F	50µM*	?	/	40µM*	16µM*	?
Cn1cccc1-c1nc2ccc(NC(=O)c3cccs3)cc2[nH]1	35µM*	-24%	-3%	56µM*	?	50µM*

Source: PubChem BioAssay (National Center for Advancing Translational Sciences (NCATS))
